Measurements taken from PubChem BioAssay (NCATS).
Inconclusive results are not listed. Entries that show only a call come without a potency. Activity calls are given as the source filed them. Calls follow the shape of the dose curve; as a rule, active = well fitted inhibition curve with a large enough effect; inconclusive = small, poorly fitted or top-dose-only effect; inactive = flat fitted curve, though single readings scatter.

system: CP247; experiment: qHTS profiling for inhibitors of Plasmodium falciparum proliferation (AID 504749); also: nearly all actives have a fitted effect of over 60% in size; conditions: P. falciparum in erythrocytes, SYBR Green DNA, 72 h; series mostly up to 28.7 µM
How it was run: (§1)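 Infected RBCs, 0.3% parasitemia/2.5% Hct final; cpd 72 h, 37 C, 5% CO2; lysis buffer with saponin/triton/SYBR Green I, o/n RT dark; FI 485/535; norm. to artemisinin (0.29 uM) and DMSO.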
Potency is read from the fitted curve at half-maximal effect.

| SMILES | Potency |
| --- | --- |
| CC(C)[C@@H](N)C(=O)O | inactive |
| O=C(O)COc1ccc(CCNS(=O)(=O)c2ccccc2)s1 | inactive |
| CC(=O)Nc1ccc(OC(=O)c2ccccc2O)cc1 | inactive |
| CC(C)O | inactive |
| C=CC[C@@H]1/C=C(\C)C[C@H](C)C[C@H](OC)[C@H]2O[C@@](O)(C(=O)C(=O)N3CCCC[C@H]3C(=O)O[C@H](/C(C)=C/[C@@H]3CC[C@@H](O)[C@H](OC)C3)[C@H](C)[C@@H](O)CC1=O)[C@H](C)C[C@@H]2OC | 1.41 µM (active) |
| Cc1cc(=O)c(C(=O)N[C@@H](C(=O)N[C@@H]2C(=O)N3C(C(=O)O)=C(CSc4nnnn4C)CS[C@H]23)c2ccc(O)cc2)c[nH]1 | inactive |

system: CP250; experiment: as above; conditions: P. falciparum in erythrocytes, SYBR Green DNA, 72 h; series mostly up to 28.7 µM
How it was run: as §1

| SMILES | Potency |
| --- | --- |
| CC/C=C\C/C=C\C/C=C\C/C=C\C/C=C\C/C=C\CCC(=O)O | inactive |
| O=C(O)/C=C/c1ccccc1 | inactive |
| CC(=O)Oc1cccc(C(=O)O)c1OC(C)=O | inactive |
| CC(CNC(=O)c1cccnc1)NC(=O)c1cccnc1 (centres undefined) | inactive |
| CN=C1C=CC(=C(c2ccc(N(C)C)cc2)c2ccc(N(C)C)cc2)C=C1 | 0.562 µM (active) |
| CC/C(=C(/CC)c1ccc(OP(=O)(O)O)cc1)c1ccc(OP(=O)(O)O)cc1 | inactive |
| ClC(Cl)Cl | inactive |
| CCCCCCCCCCCCCCCCCC[N+](C)(C)CCC[Si](OC)(OC)OC | inactive |
| Oc1cc(O)cc(O)c1 | inactive |
| CC(=O)Nc1c(I)c(C(=O)O)c(I)c(N(C)C(C)=O)c1I | inactive |
| CC(C)CCC[C@@H](C)[C@H]1CC[C@H]2[C@@H]3CC=C4C[C@@H](O)CC[C@]4(C)[C@H]3CC[C@]12C | inactive |
| CCCCCCCCCCCCOCCCN | inactive |
| CC(C)(C)c1ccc2c(S(=O)(=O)O)c(C(C)(C)C)ccc2c1 | inactive |
| CCSc1ccc2c(c1)N(CCCN1CCN(C)CC1)c1ccccc1S2 | inactive |
| c1ccc(-n2cnnn2)cc1 | inactive |
| CN1CCC(OC(=O)C(Oc2ccc(Cl)cc2)Oc2ccc(Cl)cc2)CC1 | inactive |
| CC(C)Cc1ccc([C@@H](C)C(=O)NS(C)(=O)=O)cc1 | inactive |
| CCCc1ccc(C(=O)O)cc1 | inactive |
| CNC(=O)c1c(I)c(C(=O)NCC(=O)Nc2c(I)c(C(=O)O)c(I)c(C(=O)NCCO)c2I)c(I)c(N(C)C(C)=O)c1I | inactive |
| CC1CC(O)CC(C)(C)C1 (centres undefined) | inactive |

| SMILES | Potency |
| --- | --- |
| C=Cc1ccc(S(=O)(=O)O)cc1 | inactive |
| OCC1(CO)COC(C(Cl)(Cl)Cl)OC1 | inactive |
| CC(C)(C)CC(C)(C)c1cc(Cc2cc(C(C)(C)CC(C)(C)C)cc(-n3nc4ccccc4n3)c2O)c(O)c(-n2nc3ccccc3n2)c1 | inactive |
| O=C(O)c1ccc(OCCn2ccnc2)cc1 | inactive |
| CC(C)c1ncc([N+](=O)[O-])n1C | inactive |
| CN1c2c(nc(N)[nH]c2=O)NCC1CNc1ccc(C(=O)NC(CCC(=O)O)C(=O)O)cc1 (centres undefined) | inactive |
| N=C(N)n1cccn1 | inactive |
| N[C@H](CC(=O)O)C(=O)O | inactive |
| NCC(O)CC(=O)O (centres undefined) | inactive |
| CCN(CC)C(=O)c1cccnc1 | inactive |
| CCOC(C)OCC | inactive |
| FCOC(C(F)(F)F)C(F)(F)F | inactive |
| CN[C@@H]1[C@H](O[C@H]2[C@H](O[C@H]3[C@H](O)[C@@H](O)[C@H](N=C(N)N)[C@@H](O)[C@@H]3N=C(N)N)O[C@@H](C)[C@]2(O)C=O)O[C@@H](CO)[C@H](O)[C@H]1O | inactive |
| CC(C)[C@@H](N)C(=O)O | inactive |
| O=C(O)COc1ccc(CCNS(=O)(=O)c2ccccc2)s1 | inactive |
| CC(=O)Nc1ccc(OC(=O)c2ccccc2O)cc1 | inactive |
| CC(C)O | inactive |
| C=CC[C@@H]1/C=C(\C)C[C@H](C)C[C@H](OC)[C@H]2O[C@@](O)(C(=O)C(=O)N3CCCC[C@H]3C(=O)O[C@H](/C(C)=C/[C@@H]3CC[C@@H](O)[C@H](OC)C3)[C@H](C)[C@@H](O)CC1=O)[C@H](C)C[C@@H]2OC | 0.891 µM (active) |
| Cc1cc(=O)c(C(=O)N[C@@H](C(=O)N[C@@H]2C(=O)N3C(C(=O)O)=C(CSc4nnnn4C)CS[C@H]23)c2ccc(O)cc2)c[nH]1 | inactive |

system: CP252; experiment: as above; conditions: P. falciparum in erythrocytes, SYBR Green DNA, 72 h; series mostly up to 28.7 µM
How it was run: as §1

| SMILES | Potency |
| --- | --- |
| CC/C=C\C/C=C\C/C=C\C/C=C\C/C=C\C/C=C\CCC(=O)O | inactive |
| O=C(O)/C=C/c1ccccc1 | inactive |
| CC(=O)Oc1cccc(C(=O)O)c1OC(C)=O | inactive |
| CC(CNC(=O)c1cccnc1)NC(=O)c1cccnc1 (centres undefined) | inactive |
| CN=C1C=CC(=C(c2ccc(N(C)C)cc2)c2ccc(N(C)C)cc2)C=C1 | 0.398 µM (active) |
| CC/C(=C(/CC)c1ccc(OP(=O)(O)O)cc1)c1ccc(OP(=O)(O)O)cc1 | inactive |
| ClC(Cl)Cl | inactive |
| CCCCCCCCCCCCCCCCCC[N+](C)(C)CCC[Si](OC)(OC)OC | inactive |
| Oc1cc(O)cc(O)c1 | inactive |
| CC(=O)Nc1c(I)c(C(=O)O)c(I)c(N(C)C(C)=O)c1I | inactive |
| CC(C)CCC[C@@H](C)[C@H]1CC[C@H]2[C@@H]3CC=C4C[C@@H](O)CC[C@]4(C)[C@H]3CC[C@]12C | inactive |
| CCCCCCCCCCCCOCCCN | inactive |
| CC(C)(C)c1ccc2c(S(=O)(=O)O)c(C(C)(C)C)ccc2c1 | inactive |
| CCSc1ccc2c(c1)N(CCCN1CCN(C)CC1)c1ccccc1S2 | inactive |
| c1ccc(-n2cnnn2)cc1 | inactive |
| CN1CCC(OC(=O)C(Oc2ccc(Cl)cc2)Oc2ccc(Cl)cc2)CC1 | inactive |
| CC(C)Cc1ccc([C@@H](C)C(=O)NS(C)(=O)=O)cc1 | inactive |
| CCCc1ccc(C(=O)O)cc1 | inactive |
| CNC(=O)c1c(I)c(C(=O)NCC(=O)Nc2c(I)c(C(=O)O)c(I)c(C(=O)NCCO)c2I)c(I)c(N(C)C(C)=O)c1I | inactive |
| CC1CC(O)CC(C)(C)C1 (centres undefined) | inactive |

| SMILES | Potency |
| --- | --- |
| C=Cc1ccc(S(=O)(=O)O)cc1 | inactive |
| OCC1(CO)COC(C(Cl)(Cl)Cl)OC1 | inactive |
| CC(C)(C)CC(C)(C)c1cc(Cc2cc(C(C)(C)CC(C)(C)C)cc(-n3nc4ccccc4n3)c2O)c(O)c(-n2nc3ccccc3n2)c1 | inactive |
| O=C(O)c1ccc(OCCn2ccnc2)cc1 | inactive |
| CC(C)c1ncc([N+](=O)[O-])n1C | inactive |
| CN1c2c(nc(N)[nH]c2=O)NCC1CNc1ccc(C(=O)NC(CCC(=O)O)C(=O)O)cc1 (centres undefined) | inactive |
| N=C(N)n1cccn1 | inactive |
| N[C@H](CC(=O)O)C(=O)O | inactive |
| NCC(O)CC(=O)O (centres undefined) | inactive |
| CCN(CC)C(=O)c1cccnc1 | inactive |
| CCOC(C)OCC | inactive |
| FCOC(C(F)(F)F)C(F)(F)F | inactive |
| CN[C@@H]1[C@H](O[C@H]2[C@H](O[C@H]3[C@H](O)[C@@H](O)[C@H](N=C(N)N)[C@@H](O)[C@@H]3N=C(N)N)O[C@@H](C)[C@]2(O)C=O)O[C@@H](CO)[C@H](O)[C@H]1O | inactive |
| CC(C)[C@@H](N)C(=O)O | inactive |
| O=C(O)COc1ccc(CCNS(=O)(=O)c2ccccc2)s1 | inactive |
| CC(=O)Nc1ccc(OC(=O)c2ccccc2O)cc1 | inactive |
| CC(C)O | inactive |
| C=CC[C@@H]1/C=C(\C)C[C@H](C)C[C@H](OC)[C@H]2O[C@@](O)(C(=O)C(=O)N3CCCC[C@H]3C(=O)O[C@H](/C(C)=C/[C@@H]3CC[C@@H](O)[C@H](OC)C3)[C@H](C)[C@@H](O)CC1=O)[C@H](C)C[C@@H]2OC | 1 µM (active) |
| Cc1cc(=O)c(C(=O)N[C@@H](C(=O)N[C@@H]2C(=O)N3C(C(=O)O)=C(CSc4nnnn4C)CS[C@H]23)c2ccc(O)cc2)c[nH]1 | inactive |
